Source: PubChem (several laboratories)
Most compounds without a hit are left out; they make up all but 3% or so of the library.
NALP1 inh: NALP1 inflammasome inhibitors in reconstituted yeast, colorimetric, S. cerevisiae, triplicate retest. S. cerevisiae NALP1/ASC/caspase-1 growth, X-gal OD620, 72 h. inhibition, % at 10 µM. 280,000 compounds, 0.61% hits; in the data active = inhibition mostly above about 24%, no sharp cut-off; inactive = mostly below about 32%
NALP3 yeast inh: NALP3 inflammasome inhibitors in reconstituted yeast, primary screen, luminescence, uHTS. 330,000 compounds, 0.39% hits. Yeast reconstituted NLRP3/ASC/caspase-1, beta-gal luminescence, 24 h. inhibition, % at 10 µM;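 active = inhibition of 50% or more; inactive = inhibition below 50%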;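 also: plate controls were induced DMSO wells for no effect and uninduced yeast grown without galactose for full effect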
A1 inh: caspase 3/7 activation in MEF A1-2A-BIM cells, primary screen, A1 inhibitor project, cell-based, luminescence, HTS | Caspase-Glo 3/7 luminescence, 3 h; percent of clofoctol response, vehicle zero | caspase activation, % (no concentration beside the values) | 330,000 compounds, 0.066% hits | AID 2462, 2010;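 active = over half of replicate activation scores above 10%, or exactly half above 10 with the replicate mean above 10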
SUMO Mot1 rescue: yeast Mot1-301 growth rescue at high temperature, primary screen, SUMOylation pathway inhibitor project, S. cerevisiae, ATP luminescence, 38.5C | S. cerevisiae Mot1-301 growth rescue; percent above DMSO median, 100 means doubled | growth rescue, % at 18.8 µM | 320,000 compounds, 1% hits;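 active = every valid replicate shows activation above 250% relative to neutral control wells; inactive = the rest, any valid replicate at or below 250%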;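 also: OY570 slx delta 5 strain wells were the positive control but not used for scaling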
CHT inh: inhibitors of human choline transporter CHT; High affinity choline transporter 1 (Homo sapiens), Q9GZV3; CHT-expressing cells, membrane potential dye, choline response; stronger effect = lower value; B-score at 10 µM; 310,000 compounds, 0.86% hits;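 active = B-score over 3 SD under the library average, and starting fluorescence ratio not unusually high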;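 also: choline stimulus applied at its EC90 after an EC20 pre-addition; B-score computed on integrated fluorescence ratio after choline addition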
Target sequence (Q9GZV3 whole entry, looked up): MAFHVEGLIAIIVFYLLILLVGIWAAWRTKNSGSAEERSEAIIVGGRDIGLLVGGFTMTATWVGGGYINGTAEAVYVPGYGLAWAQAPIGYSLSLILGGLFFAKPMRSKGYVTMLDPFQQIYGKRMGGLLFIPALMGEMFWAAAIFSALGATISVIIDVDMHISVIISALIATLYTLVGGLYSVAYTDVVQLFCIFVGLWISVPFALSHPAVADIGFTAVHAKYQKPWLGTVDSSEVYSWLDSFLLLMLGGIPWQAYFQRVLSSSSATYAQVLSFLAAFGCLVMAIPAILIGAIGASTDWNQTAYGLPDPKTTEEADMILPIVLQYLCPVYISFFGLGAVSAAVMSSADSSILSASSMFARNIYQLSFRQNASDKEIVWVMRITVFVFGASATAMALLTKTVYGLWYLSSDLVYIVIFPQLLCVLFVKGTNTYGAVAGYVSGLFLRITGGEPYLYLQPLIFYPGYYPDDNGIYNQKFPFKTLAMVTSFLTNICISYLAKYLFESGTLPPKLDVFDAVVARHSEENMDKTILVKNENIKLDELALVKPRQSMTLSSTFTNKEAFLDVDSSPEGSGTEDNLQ
CHT allo act: CHT positive allosteric modulators, primary screen, cell-based, membrane potential dye, choline EC20. 310,000 compounds, 0.49% hits. AID 488977, 2010. High affinity choline transporter 1 (Homo sapiens), Q9GZV3. B-score at 10 µM. CHT-expressing cells; stronger effect = higher value; LV-AA mutant CHT in HEK293 cells;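 active = initial fluorescence not abnormally high and integrated response B-score, plate-corrected, over 3 SD above library mean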
Mot1 SUMO dose: growth restoration of Mot1-301 yeast on galactose, dose response, SUMO pathway inhibitor project, whole organism, S. cerevisiae, ATP luminescence, cherry-picked samples | shares compounds with SUMO Mot1 rescue | S. cerevisiae Mot1-301 galactose growth, 24 h; -100 = growth of slx-deleted rescue strain | growth activity, percent, % at 42 µM | 2,300 tested, under 10 active | AID 493004, 2010;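 active = Signal drops as the depositor expects, and the fitted half-maximal dose is no more than ten times the top valid tested dose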;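 also: more negative values mean stronger growth rescue toward the control strain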
* hit, by the source's call; i = inactive; x = no result shown; + = active, no number.

SMILES	NALP1 inh	NALP3 yeast inh	A1 inh	SUMO Mot1 rescue	CHT inh	CHT allo act	Mot1 SUMO dose
Cc1cc(S(=O)(=O)N2CCCC(N3CCOCC3)C2)c(C)cc1Cl (centres undefined)	24	17	-1	421*	i	i	0
Cn1cnnc1-c1cccc(NS(=O)(=O)c2ccc(N3CCCC3=O)cc2)c1	18	7	0	+	i	i	1
CCCOc1ccc(N2C(=O)CC(N3CCC(C(=O)OCC)CC3)C2=O)cc1 (centres undefined)	16	14	0	772*	i	i	0
O=C(/C(=N\Nc1ccc(Br)cc1)Sc1nnnn1-c1ccccc1)c1ccccc1	x	-5	1	739*	i	i	0
CCOC(=O)N1CCN(C(=O)c2oc3ccc(S(=O)(=O)N4CCOCC4)cc3c2C)CC1	-8	21	0	37	i	i	x
Cn1ccsc1=NC(=O)c1ccc(S(C)(=O)=O)cc1	7	16	-6	28	i	i	x
COc1cc(/C=C/C(=O)OCC(=O)NCc2ccco2)ccc1O	x	21	0	-12	i	i	x
O=C(CCC(=O)N1CCOc2ccccc21)NCc1cccnc1	10	10	0	11	i	i	x
N/C(=N\OC(=O)CCC1CCCC1)c1ccc([N+](=O)[O-])cc1	2	-10	1	597*	i	i	-1
Fc1cccc(Cl)c1CSc1nnc(CN2CCOCC2)n1-c1ccccc1	-14	16	0	551*	i	i	0
CSc1ccccc1OCc1cc(C(=O)N2CCN3CCCC3C2)no1 (centres undefined)	22	20	1	2	i	i	x
COc1ccccc1-n1c(SCc2cc(=O)oc3cc(O)ccc23)nc2ccccc2c1=O	32	9	0	-10	i	i	x
CCOC(=O)c1ccc(NC(=O)CC2Sc3ncnn3C2=O)cc1 (centres undefined)	93*	34	-1	674*	i	i	-1
CC1C(=O)CC(c2ccccc2)N(C)C1c1ccccc1 (centres undefined)	-24	17	0	537*	i	i	0
Cc1ccc(C(=O)NC(Cc2c[nH]c3ccccc23)C(=O)O)o1 (centres undefined)	11	20	-1	+	i	i	0
COc1ccc(CCNC(=O)Cn2nnc(-c3ccc(N4CCOCC4)cc3)n2)cc1OC	10	7	-2	710*	i	i	0
CC(=O)Nc1ccc(-c2csc(NC(=O)C3CC(=O)N(c4ccc5c(c4)OCCO5)C3)n2)cc1 (centres undefined)	x	0	0	508*	i	i	-1
CC(C)NC(=O)c1ccccc1-c1ccccc1	-6	5	1	468*	i	i	1
COc1ccc(NC(=O)c2cc(S(=O)(=O)Nc3ccc(OC)cc3)cs2)cc1	-9	-1	0	527*	i	i	0
Cc1cccc(NC(=S)NC(=O)/C=C/c2ccco2)c1	1	-4	1	706*	i	i	-1
Nc1c(C(=O)Nc2cccc(F)c2)nnn1-c1ccc2c(c1)OCCO2	-5	-1	-9	20	i	i	x
CCOC(=O)C1CCN(CC(=O)c2ccc(O)c(C)c2O)CC1	17	15	0	-33	i	i	x
Cc1nc(SCc2nc3ccc([N+](=O)[O-])cc3[nH]2)c2oc3ccccc3c2n1	x	37	1	24	x	x	x
COc1ccccc1OCCSc1nc2ccccc2n1CCC(=O)O	14	8	1	+	i	i	0
